These results are taken from the antibiotic and cytotoxicity screens of Wong et al. (2023).

In all, about 39,000 compounds went through this assay and about 3,300 (8.5%) were called active. Many of the other results were omitted from the sample, so actives are more common in it than they were.

This experiment has as its system HepG2. As to the kind of experiment: cytotoxicity call (relative viability < 0.9). The settings on record: 10 µM.
With `C[C@@H]1CN([C@H](C)CO)C(=O)c2cccc(NS(=O)(=O)c3cn(C)cn3)c2O[C@@H]1CN(C)Cc1ccncc1`, the cytotoxicity call is “inactive”.

In the case of `C[C@H](CO)N1C[C@H](C)[C@H](CN(C)Cc2ccc(C(F)(F)F)cc2)Oc2ccc(NC(=O)Nc3ccc(F)cc3)cc2CC1=O`, the cytotoxicity call was “active”.

Regarding `C[C@H]1CN([C@@H](C)CO)C(=O)Cc2cc(NC(=O)Cn3cnnn3)ccc2O[C@@H]1CN(C)C(=O)Nc1ccc(C(F)(F)F)cc1`, the cytotoxicity call is “inactive”.

Take `C[C@@H]1CCCCO[C@@H](CN(C)CC2CCCCC2)[C@H](C)CN([C@@H](C)CO)C(=O)c2cc(NS(=O)(=O)c3ccc(F)cc3)ccc2O1`: the cytotoxicity call was “active”.

Turning to `C[C@H](CO)N1C[C@H](C)[C@H](CN(C)Cc2ccc(Oc3ccccc3)cc2)Oc2c(NC(=O)Nc3ccccc3)cccc2C1=O`, the cytotoxicity call was “inactive”.

For `C[C@@H]1CN([C@@H](C)CO)C(=O)c2cc(Br)cnc2O[C@H]1CN(C)C(=O)CCN1CCCCC1`, the cytotoxicity call is “inactive”.

On to `C[C@@H]1CN([C@H](C)CO)C(=O)c2cccc(NC(=O)c3ccc(-c4nccs4)cc3)c2O[C@H]1CN(C)Cc1ccc(C(F)(F)F)cc1`, for which the cytotoxicity call was “inactive”.

With `C[C@@H]1CN([C@@H](C)CO)C(=O)c2cc(NC(=O)Nc3ccc4c(c3)OCO4)ccc2O[C@@H](C)CCCCO[C@H]1CN(C)C(=O)Nc1ccc(C(F)(F)F)cc1`, the cytotoxicity call is “inactive”.

For `C[C@H](CO)N1C[C@H](C)[C@H](CN(C)Cc2ccc3c(c2)OCO3)Oc2ccc(NS(=O)(=O)c3cn(C)cn3)cc2CC1=O`, the cytotoxicity call was “inactive”.

In the case of `O=C(C[C@H]1C[C@H]2c3cc(NC(=O)NC4CCCC4)ccc3O[C@H]2[C@@H](CO)O1)NCc1ccc(Oc2ccccc2)cc1`, the cytotoxicity call is “inactive”.

As for `Clc1ccc(COC(Cn2ccnc2)c2ccc(Cl)cc2Cl)c(Cl)c1.O=[N+]([O-])O` (stereo not drawn), the cytotoxicity call is “inactive”.

In the case of `COc1ccc(C[C@H](N)C(=O)N[C@H]2[C@@H](O)[C@H](n3cnc4c(N(C)C)ncnc43)O[C@@H]2CO)cc1`, the cytotoxicity call is “active”.

On to `c1ccc2[nH]c(-c3ccncc3)nc2c1`, for which the cytotoxicity call was “inactive”.

On to `O=C(C[C@@H]1C[C@H]2c3cc(NC(=O)Nc4ccc(C(F)(F)F)cc4)ccc3O[C@H]2[C@@H](CO)O1)NCCc1ccccc1`, for which the cytotoxicity call is “inactive”.

With `COc1cccc(-n2cc(C(=O)NO)nn2)c1`, the cytotoxicity call was “inactive”.

For the molecule `CC(C)NC(=O)Nc1ccc2c(c1)CC(=O)N([C@H](C)CO)C[C@@H](C)[C@H](CN(C)C(=O)NC1CCCCC1)O2`, the cytotoxicity call is “inactive”.

Take `C[C@@H]1CCCCO[C@@H](CN(C)C(=O)Nc2ccc(F)cc2)[C@H](C)CN([C@H](C)CO)C(=O)c2cc(NC(=O)Nc3ccc(F)cc3)ccc2O1`: the cytotoxicity call was “inactive”.

Regarding `C[C@@H]1CN([C@@H](C)CO)C(=O)Cc2cc(NC(=O)Cn3cnnn3)ccc2O[C@@H]1CN(C)S(=O)(=O)c1ccc(F)cc1`, the cytotoxicity call is “inactive”.

As for `CNC1C(OC2C(OC3C(O)C(O)C(NC(=N)N)C(O)C3NC(=N)N)OC(C)C2(O)C=O)OC(CO)C(O)C1O.O=S(=O)(O)O` (stereo not drawn) [STREPTOMYCIN SULFATE [5mM; 10% aq DMSO + 5mM ethanolamine] ], the cytotoxicity call is “inactive”.

Regarding `C[C@@H]1CN([C@@H](C)CO)C(=O)c2cc(NS(=O)(=O)c3ccc(F)cc3)ccc2O[C@@H]1CN(C)S(=O)(=O)c1ccccc1`, the cytotoxicity call is “inactive”.

As to `COc1ccc(S(=O)(=O)N(C)C[C@@H]2Oc3ccc(NS(=O)(=O)c4cn(C)cn4)cc3CC(=O)N([C@@H](C)CO)C[C@@H]2C)cc1`, the cytotoxicity call was “inactive”.

Consider `CC(C)NC(=O)Nc1ccc2c(c1)C(=O)N([C@@H](C)CO)C[C@@H](C)[C@H](CN(C)C(=O)Nc1ccc(F)cc1)OCCCC[C@H](C)O2`, for which the cytotoxicity call is “inactive”.

On to `C[C@@H]1[C@@H]([Si](C)(C)F)[C@H](CCO)O[C@@]12C(=O)N(Cc1ccccc1)c1ccc(N(C=O)c3ccccc3)cc12`, for which the cytotoxicity call was “inactive”.

For the molecule `Cc1ccc(S(=O)(=O)N(C)C[C@H]2Oc3ccc(NC(=O)Nc4cccc5ccccc45)cc3CC(=O)N([C@@H](C)CO)C[C@@H]2C)cc1`, the cytotoxicity call was “inactive”.

On to `C[C@@H]1CN([C@@H](C)CO)C(=O)c2ccccc2-c2ccccc2CO[C@@H]1CN(C)C(=O)Nc1ccccc1C(F)(F)F`, for which the cytotoxicity call is “active”.

`O=C(COP(=O)(O)O)[C@H](O)[C@@H](O)COP(=O)(O)O`: the cytotoxicity call is “inactive”.

Turning to `O=C(O)CCc1nc2ccccc2[nH]1`, the cytotoxicity call was “inactive”.

`COCC(=O)Nc1ccc2c(c1)C(=O)N(C)[C@@H]1CC[C@H](CC(=O)NCc3ccccc3Cl)O[C@@H]1CO2`: the cytotoxicity call is “inactive”.

Regarding `C[C@@H]1CN([C@H](C)CO)C(=O)Cc2cc(NC(=O)Cc3ccccc3)ccc2O[C@H]1CN(C)Cc1ccc(Oc2ccccc2)cc1`, the cytotoxicity call is “inactive”.

In the case of `C=CCC[C@@H](Cc1ccc(F)cc1)C(=O)OC[C@H](Cc1c[nH]c2ccccc12)NC(=O)[C@@H](CC=C)CC(=O)N(CCO)Cc1ccccc1`, the cytotoxicity call is “inactive”.

`O=C(O)c1cc(O)ccc1O` [listing 1 of 2 here]: the cytotoxicity call was “inactive”.

In the case of `COc1ccc(S(=O)(=O)Nc2ccc3c(c2)C(=O)N([C@@H](C)CO)C[C@@H](C)[C@@H](CN(C)C(=O)Nc2ccc4c(c2)OCO4)OCCCC[C@H](C)O3)cc1`, the cytotoxicity call was “inactive”.

For the molecule `C[C@H](CO)N1C[C@H](C)[C@H](CN(C)C(=O)Nc2ccc(C(F)(F)F)cc2)Oc2ccc(NC(=O)Cc3cn(C)c4ccccc34)cc2CC1=O`, the cytotoxicity call was “inactive”.

On to `O=C(O)c1cc(O)ccc1O` [listing 2 of 2 here], for which the cytotoxicity call was “inactive”.

For the molecule `COc1ccc(S(=O)(=O)N[C@@H]2C=C[C@@H](CC(=O)N3CCC(Cc4ccccc4)CC3)O[C@H]2CO)cc1`, the cytotoxicity call is “inactive”.

`O[C@@H]1[C@@H](O)[C@H](Nc2ccccc2)OC[C@H]1O`: the cytotoxicity call is “inactive”.

As for `COc1ccccc1S(=O)(=O)N(C)C[C@H]1OCc2cnnn2CCCC(=O)N([C@@H](C)CO)C[C@@H]1C`, the cytotoxicity call was “inactive”.

With `COc1ccc(CN(C)C[C@H]2OCCCC[C@@H](C)Oc3ccc(NC(=O)Nc4ccc(C(F)(F)F)cc4)cc3C(=O)N([C@H](C)CO)C[C@@H]2C)cc1`, the cytotoxicity call is “active”.

In the case of `Cc1noc(C)c1S(=O)(=O)N(C)C[C@@H]1OCCCC[C@H](C)Oc2ccc(NC(=O)Nc3ccc(C(F)(F)F)cc3)cc2C(=O)N([C@H](C)CO)C[C@@H]1C`, the cytotoxicity call was “active”.

For the molecule `COCC(=O)Nc1ccc2c(c1)C(=O)N(C)C[C@@H](OC)[C@H](C)CN(C(=O)Cc1ccccn1)[C@H](C)CO2`, the cytotoxicity call is “inactive”.

In the case of `CC(C)c1cn(CC[C@H]2CC[C@H](N)[C@@H](CO)O2)nn1`, the cytotoxicity call was “inactive”.

On to `C[C@@H]1CN([C@H](C)CO)C(=O)Cc2cc(NC(=O)Cc3ccccc3)ccc2O[C@@H]1CN(C)Cc1ccc(-c2ccccc2)cc1`, for which the cytotoxicity call is “active”.

Consider `CC1(C)S[C@H]2[C@@H](NC(=O)[C@@H](N)c3ccccc3)C(=O)N2[C@@H]1C(=O)O`, for which the cytotoxicity call is “active”.
